Assay results taken from the supplement of paper PMC8183993.
Several values for one entry are separate records, joined by “and”; a condition that tells them apart may be missing. Equal values may be shown once. Where a name gives a salt, the structure may show the parent alone. ± gives the standard deviation of the averaged measurements. The full ranking holds about 3,200 compounds; the median of “nuclei count (viability) relative to DMSO” is about 99, and the lowest 2% start at about 16. The full list was thinned out, with the lowest values kept by preference.

System: U2OS
Assay: nuclei count (viability) relative to DMSO (% of DMSO); higher = more viable cells
Settings: 10 µM; 24 h
Procedure: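 Primary image-based screen in U2OS cells: compounds at 10 uM for 24 h, then a 1 h o-propargyl-puromycin (OPP) pulse, click labelling, and high-throughput microscopy. Mean cytoplasmic OPP intensity and nuclei count were normalised to DMSO wells within each plate (DMSO = 100) and averaged over triplicate plates.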

Structure (SMILES) | nuclei count
O=C(Nc1cc(C(F)(F)F)cc(C(F)(F)F)c1)c1cc(Cl)ccc1O | 78.7
CC(C)C[C@H](NC(=O)N1CCCCCC1)C(=O)N[C@H](Cc1cn(C)c2ccccc12)C(=O)N[C@H](Cc1ccccn1)C(=O)O | 100
O=C1c2c(O)ccc(O)c2C(=O)c2c(NCCNCCO)ccc(NCCNCCO)c21 [Mitoxantrone dihydrochloride] | 15.5
C[N+](C)([O-])CCNc1ccc(NCC[N+](C)(C)[O-])c2c1C(=O)c1c(O)ccc(O)c1C2=O [Banoxantrone dihydrochloride] | 51.2
O=C1c2ccccc2C(=O)c2c(NCCc3ccc(O)cc3)ccc(NCCc3ccc(O)cc3)c21 | 97.1
Nc1[nH]nc2nc3ccccc3nc12 | 98.5
COc1ccc(-c2ccc3ncc4c(c3c2)n(-c2ccc(N3CCNCC3)c(C(F)(F)F)c2)c(=O)n4C)cn1 | 16.4 ± 5.4
Nc1ccc(-c2ccc3ncc4ccc(=O)n(-c5cccc(C(F)(F)F)c5)c4c3c2)cn1 [Torin 2] | 27.7 ± 1.8
CCC(=O)N1CCN(c2ccc(-n3c(=O)ccc4cnc5ccc(-c6cnc7ccccc7c6)cc5c43)cc2C(F)(F)F)CC1 [Torin 1] | 80.4
O=C1[C@@H]2[C@H]3CC[C@H](C3)[C@@H]2C(=O)N1C[C@@H]1CCCC[C@H]1CN1CCN(c2nsc3ccccc23)CC1 [Lurasidone HCl] | 102
CCN1CCN(c2ccc(Nc3cc(N(C)C(=O)Nc4c(Cl)c(OC)cc(OC)c4Cl)ncn3)cc2)CC1 | 96.4
CC(C)[C@H](NS(=O)(=O)c1ccc(-c2ccc(Br)cc2)cc1)C(=O)O | 97.3
CC1(C)C[C@@H]1C(=O)N/C(=C\CCCCSC[C@H](N)C(=O)O)C(=O)O [Cilastatin sodium] | 96.7
CC1(C)C[C@@H]1C(=O)N/C(=C\CCCCSC[C@H](N)C(=O)O)C(=O)O [Cilastatin] | 91.5
COC1=CC(c2cc3ccccc3[nH]2)=N/C1=C\c1[nH]c(C)cc1C [Obatoclax mesylate (GX15-070)] | 45.5
CC[C@]1(O)C[C@H]2CN(CCc3c([nH]c4ccccc34)[C@@](C(=O)OC)(c3cc4c(cc3OC)N(C=O)[C@H]3[C@@](O)(C(=O)OC)[C@H](OC(C)=O)[C@]5(CC)C=CCN6CC[C@]43[C@@H]65)C2)C1 [Vincristine] | 18.1
CC[C@]1(O)C[C@H]2CN(CCc3c([nH]c4ccccc34)[C@@](C(=O)OC)(c3cc4c(cc3OC)N(C=O)[C@H]3[C@@](O)(C(=O)OC)[C@H](OC(C)=O)[C@]5(CC)C=CCN6CC[C@]43[C@@H]65)C2)C1 [Vincristine sulfate] | 17.8
CC[C@]1(O)C[C@@H]2CN(CCc3c([nH]c4ccccc34)[C@@](C(=O)OC)(c3cc4c(cc3OC)N(C)[C@H]3[C@@](O)(C(=O)OC)[C@H](OC(C)=O)[C@]5(CC)C=CCN6CC[C@]43[C@@H]65)C2)C1 [Vinblastine sulfate] | 16.8
CC[C@]1(O)C[C@@H]2CN(CCc3c([nH]c4ccccc34)[C@@](C(=O)OC)(c3cc4c(cc3OC)N(C)[C@H]3[C@@](O)(C(=O)OC)[C@H](OC(C)=O)[C@]5(CC)C=CCN6CC[C@]43[C@@H]65)C2)C1 [Vinblastine] | 100
CCC1=C[C@@H]2CN(C1)Cc1c([nH]c3ccccc13)[C@@](C(=O)OC)(c1cc3c(cc1OC)N(C)[C@H]1[C@@](O)(C(=O)OC)[C@H](OC(C)=O)[C@]4(CC)C=CCN5CC[C@]31[C@@H]54)C2 [Vinorelbine (Navelbine)] | 16.1
CC[C@]12C=CCN3CC[C@@]4(c5cc([C@@]6(C(=O)OC)C[C@@H]7C[C@@H](C(C)(F)F)CN(Cc8c6[nH]c6ccccc86)C7)c(OC)cc5N(C)[C@H]4[C@@](O)(C(=O)OC)[C@@H]1OC(C)=O)[C@@H]32 [Vinflunine Tartrate] | 14.1
O=C(c1cc(O)c(O)c(O)c1)c1ccc(O)c(O)c1O [Exifone] | 94.1

Structure (SMILES) | nuclei count
COc1ccccc1N1CCN(CCN(C(=O)C2CCCCC2)c2ccccn2)CC1 | 101
Cn1nc(C(C)(C)C)cc1C(=O)N[C@@H](Cc1cccc(Cl)c1)C(=O)NCC#N [Cathepsin Inhibitor 1] | 107
CC(C)c1cc(C(C)C)c(CC(=O)NS(=O)(=O)Oc2c(C(C)C)cccc2C(C)C)c(C(C)C)c1 [Avasimibe (CI-1011)] | 99.4
NC(N)=S [Thiourea] | 103
Nc1nc(N)c2nc(-c3cccc(O)c3)cnc2n1 | 94.7 ± 4.5
c1ccc2sc(N3CCN(Cc4ccc5c(c4)OCO5)CC3)nc2c1 [2-[1-(4-Piperonyl)piperazinyl]benzothiazole] | 111
C[C@H](N[C@@H](CCc1ccccc1)C(=O)O)C(=O)N1CCC[C@H]1C(=O)O [Enalaprilat dihydrate] | 94.3
CC(C)c1nc(CN(C)C(=O)N[C@@H](CCN2CCOCC2)C(=O)N[C@H](CC[C@H](Cc2ccccc2)NC(=O)OCc2cncs2)Cc2ccccc2)cs1 [Cobicistat (GS-9350)] | 96.2
CC(C)C[C@H](NC(=O)[C@H](CCc1ccccc1)NC(=O)CN1CCOCC1)C(=O)N[C@@H](Cc1ccccc1)C(=O)N[C@@H](CC(C)C)C(=O)[C@@]1(C)CO1 [Carfilzomib (PR-171)] | 7.25
CC1OC2(CS1)CN1CCC2CC1 (centres undefined) [Cevimeline hydrochloride] | 101
Cc1ccc(C(=O)c2cc(/C=C/C(=O)NO)n(C)c2)cc1 | 92.7
CN(Cc1ccccc1)C(=O)[C@H](Cc1ccc2ccccc2c1)NC(=O)[C@@H]1C[C@@H](O)CN1C(=O)c1cn(C)c2ccccc12 | 98
Cc1cc2c(cc1C1(c3ccc(C(=O)O)cn3)CC1)C(C)(C)CCC2(C)C | 102
CCc1cncnc1N1CCN(Cc2nc3ccc(C(F)(F)F)cc3[nH]2)CC1 | 99.88 ± 0.89
Cc1nc2ccc(NC(=O)Nc3ccnc4cccnc34)cc2o1 | 99.6
NC(=O)Nc1cc(-c2cccc(F)c2)sc1C(=O)N[C@H]1CCCNC1 | 7.62
Cc1c(C(=O)NC2CCCCC2)sc2nc3ccc(N)cc3n12 | 99.5
NC(=O)Nc1sc(-c2ccc(F)cc2)cc1C(N)=O | 47 ± 0.38
Cc1ccc2c(c1)C(=O)C1(O)CCN(c3ccccc3)C1=N2 (centres undefined) [(?)-Blebbistatin] | 96.3
CC(C(=O)Nc1cccc(/N=C/c2c(O)ccc3ccccc23)c1)c1ccccc1 (centres undefined) [Salermide] | 101
Cc1cc(/C=C/c2ccc3cc(N(C)C)ccc3[n+]2C)c(C)n1-c1ccccc1 [Pyrvinium pamoate] | 6.32
CN1CCN(CCc2ccc(Cl)c(Cl)c2)CC1 [BD 1063 dihydrochloride] | 104

Structure (SMILES) | nuclei count
OC(c1ccccc1)C1CCN(CCc2ccccc2)CC1 (centres undefined) | 99.4
NS(=O)(=O)c1cccc2c1c([N+](=O)[O-])cc1nc(O)c(O)nc12 [NBQX disodium salt] | 109
NS(=O)(=O)c1cccc2c1c([N+](=O)[O-])cc1nc(O)c(O)nc12 | 98.7
CNC(=O)c1ccccc1Nc1nc(Nc2ccc(N3CCOCC3)cc2OC)ncc1Cl | 38.9 ± 1.6
COc1cc(N2CCC(N)CC2)ccc1Nc1ncc(Cl)c(-c2c[nH]c3ccccc23)n1 | 7.03
CCOc1cc(N2CCC(O)CC2)ccc1Nc1ncc2c(n1)N(C)c1ccccc1C(=O)N2C | 95.5
CN(C(=O)c1ccc(F)cc1C(F)(F)F)C1CCN(c2nnc(-c3ccnn3C)c3ccccc23)CC1 | 101
C1=N/C2=N/c3ccc(OCCN4CCCC4)c(c3)COC/C=C/COCc3cccc(c3)C(=C1)N2 [Pacritinib (SB1518)] | 16.7
Cn1c(CNc2ccc(C(=N)N)cc2)nc2cc(C(=O)N(CCC(=O)O)c3ccccn3)ccc21 [BIBR 953 (Dabigatran etexilate, Pradaxa)] | 108
N=C(N)NC(=N)Nc1ccccc1 [1-Phenylbiguanide hydrochloride] | 95.6
Cn1cc(C2=C(c3cn(CCCSC(=N)N)c4ccccc34)C(=O)NC2=O)c2ccccc21 [Ro 31-8220 Mesylate] | 29.7
Cn1cc(C2=C(c3cn(CCCSC(=N)N)c4ccccc34)C(=O)NC2=O)c2ccccc21 [Ro 31-8220 mesylate] | 10.6
CN(C)CCCn1cc(C2=C(c3c[nH]c4ccccc34)C(=O)NC2=O)c2ccccc21 | 55.6 and 47.3
Cn1cc(C2=C(c3ccc(Cl)cc3Cl)C(=O)NC2=O)c2ccccc21 | 94.8 and 92.7
O=C(O)CCC/C=C\C[C@@H]1CO[C@H](C(F)(F)F)O[C@@H]1c1ccccc1O | 102
O=C(O)CNC(=O)C(CS)Cc1ccccc1 (racemic) [DL-Thiorphan] | 113
CNC(C)C1CCC(N)C(OC2C(N)CC(N)C(OC3OCC(C)(O)C(NC)C3O)C2O)O1 (centres undefined) [Gentamycin sulfate (Gentacycol)] | 79.5
CC(C)c1noc(N2CCC(COc3ccc(-c4ccc(S(C)(=O)=O)cc4)nc3)CC2)n1 | 109
C=C(NC(=O)C(=C)NC(=O)c1csc(C2=N[C@@H]3c4csc(n4)[C@H]4NC(=O)c5csc(n5)[C@H]([C@](C)(O)[C@@H](C)O)NC(=O)[C@H]5CSC(=N5)/C(=C/C)NC(=O)[C@H]([C@@H](C)O)NC(=O)c5csc(n5)[C@]3(CC2)NC(=O)[C@H](C)NC(=O)C(=C)NC(=O)[C@H](C)NC(=O)[C@H]([C@@H](C)CC)N[C@@H]2C=Cc3c([C@H](C)O)cc(nc3[C@H]2O)C(=O)O[C@@H]4C)n1)C(N)=O [Thiostrepton] | 16.2
CC(=O)OC[C@H]1O[C@@H]([S-])[C@H](OC(C)=O)[C@@H](OC(C)=O)[C@@H]1OC(C)=O.CCP(CC)CC.[Au+] [Auranofin] | 13.4
